Experimental data: paper PMC11006913

Experiments:
Test in all cases: PBM; 200 nM protein, PBS
Settings in all cases: dsDNA, one strand shown
[1] = biological target: CRX (Homo sapiens, UniProt O43186 26-111)
[2] = biological target: CRX (Homo sapiens, UniProt O43186 26-111, E42D)
[3] = biological target: PITX2 (Homo sapiens, UniProt Q99697 72-157)
[4] = biological target: CRX (Homo sapiens, UniProt O43186 26-111, R41L)
[5] = biological target: NKX3-2 (Homo sapiens, UniProt P78367 192-278, P234S)
[6] = biological target: NKX3-2 (Homo sapiens, UniProt P78367 192-278)
Chain of NKX3-2 (Homo sapiens, UniProt P78367 192-278) (P78367 192-278): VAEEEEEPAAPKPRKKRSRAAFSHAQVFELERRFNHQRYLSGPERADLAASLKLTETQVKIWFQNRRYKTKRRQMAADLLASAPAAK

Chain of CRX (Homo sapiens, UniProt O43186 26-111) (O43186 26-111): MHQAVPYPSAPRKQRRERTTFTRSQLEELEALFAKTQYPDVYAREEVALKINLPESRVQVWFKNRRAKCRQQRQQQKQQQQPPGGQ
Chain of CRX (Homo sapiens, UniProt O43186 26-111, E42D) (O43186 26-111 E42D): as the sequence (O43186 26-111) above, with E17D counted along it
Chain of CRX (Homo sapiens, UniProt O43186 26-111, R41L) (O43186 26-111 R41L): as the sequence (O43186 26-111) above, with R16L counted along it
Chain of NKX3-2 (Homo sapiens, UniProt P78367 192-278, P234S) (P78367 192-278 P234S): as the sequence (P78367 192-278) above, with P43S counted along it

Sequence	binding signal [1]	binding signal [2]	binding signal [3]	binding signal [4]	binding signal [5]	binding signal [6]
GGATTAAA	13.5 upbm affinity estimate (log intensity, higher = more binding, comparable within an allelic series)	13.6 upbm affinity estimate (log intensity, higher = more binding, comparable within an allelic series)	13.3 upbm affinity estimate (log intensity, higher = more binding, comparable within an allelic series)	13.4 upbm affinity estimate (log intensity, higher = more binding, comparable within an allelic series)	–	–
CGGGATTA	13.4 upbm affinity estimate (log intensity, higher = more binding, comparable within an allelic series)	13.4 upbm affinity estimate (log intensity, higher = more binding, comparable within an allelic series)	13.3 upbm affinity estimate (log intensity, higher = more binding, comparable within an allelic series)	13.3 upbm affinity estimate (log intensity, higher = more binding, comparable within an allelic series)	–	–
AGGATTAA	13.6 upbm affinity estimate (log intensity, higher = more binding, comparable within an allelic series)	13.7 upbm affinity estimate (log intensity, higher = more binding, comparable within an allelic series)	13.3 upbm affinity estimate (log intensity, higher = more binding, comparable within an allelic series)	13.5 upbm affinity estimate (log intensity, higher = more binding, comparable within an allelic series)	–	–
ACCAGTCG	–	–	–	–	10.4 upbm affinity estimate (log intensity, higher = more binding, comparable within an allelic series)	10.4 upbm affinity estimate (log intensity, higher = more binding, comparable within an allelic series)
AGGCATAA	10.3 upbm affinity estimate (log intensity, higher = more binding, comparable within an allelic series)	10.1 upbm affinity estimate (log intensity, higher = more binding, comparable within an allelic series)	–	9.78 upbm affinity estimate (log intensity, higher = more binding, comparable within an allelic series)	–	–
GCGTGACC	8.46 upbm affinity estimate (log intensity, higher = more binding, comparable within an allelic series)	8.49 upbm affinity estimate (log intensity, higher = more binding, comparable within an allelic series)	–	8.39 upbm affinity estimate (log intensity, higher = more binding, comparable within an allelic series)	–	–
CGTTCTAC	8.44 upbm affinity estimate (log intensity, higher = more binding, comparable within an allelic series)	8.39 upbm affinity estimate (log intensity, higher = more binding, comparable within an allelic series)	–	8.27 upbm affinity estimate (log intensity, higher = more binding, comparable within an allelic series)	–	–
CCTCGCCC	8.43 upbm affinity estimate (log intensity, higher = more binding, comparable within an allelic series)	8.52 upbm affinity estimate (log intensity, higher = more binding, comparable within an allelic series)	–	8.44 upbm affinity estimate (log intensity, higher = more binding, comparable within an allelic series)	–	–
GATTATAA	12.7 upbm affinity estimate (log intensity, higher = more binding, comparable within an allelic series)	12.6 upbm affinity estimate (log intensity, higher = more binding, comparable within an allelic series)	–	12.6 upbm affinity estimate (log intensity, higher = more binding, comparable within an allelic series)	–	–
GAACGTTC	8.02 upbm affinity estimate (log intensity, higher = more binding, comparable within an allelic series)	7.99 upbm affinity estimate (log intensity, higher = more binding, comparable within an allelic series)	–	8.07 upbm affinity estimate (log intensity, higher = more binding, comparable within an allelic series)	–	–
AATTCCAT	10.2 upbm affinity estimate (log intensity, higher = more binding, comparable within an allelic series)	10.1 upbm affinity estimate (log intensity, higher = more binding, comparable within an allelic series)	–	9.91 upbm affinity estimate (log intensity, higher = more binding, comparable within an allelic series)	–	–
CTCTCTCC	8.11 upbm affinity estimate (log intensity, higher = more binding, comparable within an allelic series)	8.15 upbm affinity estimate (log intensity, higher = more binding, comparable within an allelic series)	–	8.3 upbm affinity estimate (log intensity, higher = more binding, comparable within an allelic series)	–	–
CGACGGAC	8.32 upbm affinity estimate (log intensity, higher = more binding, comparable within an allelic series)	8.15 upbm affinity estimate (log intensity, higher = more binding, comparable within an allelic series)	–	8.24 upbm affinity estimate (log intensity, higher = more binding, comparable within an allelic series)	–	–
CATGACAG	8.34 upbm affinity estimate (log intensity, higher = more binding, comparable within an allelic series)	8.16 upbm affinity estimate (log intensity, higher = more binding, comparable within an allelic series)	–	8.25 upbm affinity estimate (log intensity, higher = more binding, comparable within an allelic series)	–	–
AGATAATC	12.9 upbm affinity estimate (log intensity, higher = more binding, comparable within an allelic series)	12.7 upbm affinity estimate (log intensity, higher = more binding, comparable within an allelic series)	–	12.7 upbm affinity estimate (log intensity, higher = more binding, comparable within an allelic series)	–	–
TGCGTCCA	8.29 upbm affinity estimate (log intensity, higher = more binding, comparable within an allelic series)	8.26 upbm affinity estimate (log intensity, higher = more binding, comparable within an allelic series)	–	8.23 upbm affinity estimate (log intensity, higher = more binding, comparable within an allelic series)	–	–
CCGTCGCG	8.16 upbm affinity estimate (log intensity, higher = more binding, comparable within an allelic series)	8.11 upbm affinity estimate (log intensity, higher = more binding, comparable within an allelic series)	–	8.14 upbm affinity estimate (log intensity, higher = more binding, comparable within an allelic series)	–	–
AATATTAC	10.1 upbm affinity estimate (log intensity, higher = more binding, comparable within an allelic series)	9.84 upbm affinity estimate (log intensity, higher = more binding, comparable within an allelic series)	–	9.61 upbm affinity estimate (log intensity, higher = more binding, comparable within an allelic series)	–	–
CGTATACG	8.46 upbm affinity estimate (log intensity, higher = more binding, comparable within an allelic series)	8.43 upbm affinity estimate (log intensity, higher = more binding, comparable within an allelic series)	–	8.43 upbm affinity estimate (log intensity, higher = more binding, comparable within an allelic series)	–	–
CAGGTGCG	8.4 upbm affinity estimate (log intensity, higher = more binding, comparable within an allelic series)	8.3 upbm affinity estimate (log intensity, higher = more binding, comparable within an allelic series)	–	8.29 upbm affinity estimate (log intensity, higher = more binding, comparable within an allelic series)	–	–
GAATAAAC	10 upbm affinity estimate (log intensity, higher = more binding, comparable within an allelic series)	9.83 upbm affinity estimate (log intensity, higher = more binding, comparable within an allelic series)	–	9.51 upbm affinity estimate (log intensity, higher = more binding, comparable within an allelic series)	–	–
ATTAAGCC	12.8 upbm affinity estimate (log intensity, higher = more binding, comparable within an allelic series)	12.8 upbm affinity estimate (log intensity, higher = more binding, comparable within an allelic series)	–	12.2 upbm affinity estimate (log intensity, higher = more binding, comparable within an allelic series)	–	–
